Assay results from PubChem BioAssay.
Active and inactive are the calls of the source.

Columns and labels:
[1] = system: PRMT1 (protein arginine N-methyltransferase 1); test: PRMT1 binders on small-molecule microarrays, primary screen, biochemical, small-molecule microarray, 635 nm fluorescence (AID 1088); conditions: small-molecule microarray binding, higher = more signal;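 note: binding of Prmt1 protein to compounds spotted on small-molecule microarray slides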
[2] = yeast growth modulation, basal conditions, primary screen, YJM789 clinical isolate, OD600, 24 h (AID 1089);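 note: growth of clinical yeast isolate S. cerevisiae YJM 789 seeded 1000 cells per well; test concentration not given here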; conditions: S. cerevisiae YJM789 growth, higher = more signal, called active from +8 up or from −8 down
[3] = fission yeast growth modulation, primary screen, strain 972, OD600, 24 h, no modulator (AID 1090);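 note: basal condition with compound alone and no growth modifier present; test concentration not given here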; conditions: S. pombe 972 growth, higher = more signal, called active from +8 up or from −8 down
[4] = S. cerevisiae growth modulation with rapamycin, primary screen, strain BY4716, OD600, 96 h (AID 1091); conditions: higher = more signal, called active from +8 up or from −8 down; note: test concentration not given here
[5] = target: Torsin-1A-interacting protein 2 (Homo sapiens) (UniProt Q8NFQ8); test: LULL1 binders on small-molecule microarray, primary screen, cell lysate, human LULL1 lysate, 635/667 nm fluorescence (AID 1092); conditions: hLULL1 lysate binding, 635 nm fluorescence, higher = more signal;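 note: probe is lysate of COS7 cells overexpressing human LULL1; score merges per-feature 667 nm fluorescence with signal-to-noise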
Chain of Torsin-1A-interacting protein 2 (Homo sapiens) (Q8NFQ8 whole entry, looked up): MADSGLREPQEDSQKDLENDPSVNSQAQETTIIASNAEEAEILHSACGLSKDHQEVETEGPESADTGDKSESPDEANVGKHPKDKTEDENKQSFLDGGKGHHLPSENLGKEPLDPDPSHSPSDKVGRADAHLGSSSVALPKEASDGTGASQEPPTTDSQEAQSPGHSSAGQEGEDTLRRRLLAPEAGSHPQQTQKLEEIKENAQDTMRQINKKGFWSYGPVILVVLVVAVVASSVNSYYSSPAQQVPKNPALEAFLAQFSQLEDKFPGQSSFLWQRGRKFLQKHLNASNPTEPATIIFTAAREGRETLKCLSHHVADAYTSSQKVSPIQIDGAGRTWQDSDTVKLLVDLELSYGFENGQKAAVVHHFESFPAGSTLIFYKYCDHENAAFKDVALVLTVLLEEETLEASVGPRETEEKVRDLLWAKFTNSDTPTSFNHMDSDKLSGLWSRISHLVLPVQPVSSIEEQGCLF

[6] = E. coli growth modulation, two-sided OD650, primary screen, E. coli filamentation project, strain DRC41, 24 h (AID 1093); conditions: OD650, 24 h, higher = more signal, called active from +8 up or from −8 down;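 note: MC1000 strain lacking acrAB efflux and sulA so SOS filamentation is blocked; test concentration not given here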
[7] = small-molecule microarray binders of probe aLefty2, primary screen, biochemical, biotinylated probe, 635/667 nm fluorescence (AID 1094); conditions: higher = more signal;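 note: score merges spot fluorescence near 667 nm with spot signal-to-noise ratio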
[8] = system: Noggin (protein binding on small-molecule microarray); test: Noggin binders on small-molecule microarray, primary screen, biochemical, 635/667 nm fluorescence (AID 1095); conditions: 635 nm fluorescence, higher = more signal;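 note: score merges 667 nm feature fluorescence with signal to noise over triplicate slides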
[9] = target: Neurogenic locus notch homolog protein 3 (Homo sapiens) (UniProt Q9UM47); test: NOTCH3 binders on small-molecule microarray, primary screen, biochemical, 635/667 nm fluorescence (AID 1096); conditions: NOTCH3 binding, 635 nm fluorescence, higher = more signal
Chain of Neurogenic locus notch homolog protein 3 (Homo sapiens) (Q9UM47 whole entry, looked up): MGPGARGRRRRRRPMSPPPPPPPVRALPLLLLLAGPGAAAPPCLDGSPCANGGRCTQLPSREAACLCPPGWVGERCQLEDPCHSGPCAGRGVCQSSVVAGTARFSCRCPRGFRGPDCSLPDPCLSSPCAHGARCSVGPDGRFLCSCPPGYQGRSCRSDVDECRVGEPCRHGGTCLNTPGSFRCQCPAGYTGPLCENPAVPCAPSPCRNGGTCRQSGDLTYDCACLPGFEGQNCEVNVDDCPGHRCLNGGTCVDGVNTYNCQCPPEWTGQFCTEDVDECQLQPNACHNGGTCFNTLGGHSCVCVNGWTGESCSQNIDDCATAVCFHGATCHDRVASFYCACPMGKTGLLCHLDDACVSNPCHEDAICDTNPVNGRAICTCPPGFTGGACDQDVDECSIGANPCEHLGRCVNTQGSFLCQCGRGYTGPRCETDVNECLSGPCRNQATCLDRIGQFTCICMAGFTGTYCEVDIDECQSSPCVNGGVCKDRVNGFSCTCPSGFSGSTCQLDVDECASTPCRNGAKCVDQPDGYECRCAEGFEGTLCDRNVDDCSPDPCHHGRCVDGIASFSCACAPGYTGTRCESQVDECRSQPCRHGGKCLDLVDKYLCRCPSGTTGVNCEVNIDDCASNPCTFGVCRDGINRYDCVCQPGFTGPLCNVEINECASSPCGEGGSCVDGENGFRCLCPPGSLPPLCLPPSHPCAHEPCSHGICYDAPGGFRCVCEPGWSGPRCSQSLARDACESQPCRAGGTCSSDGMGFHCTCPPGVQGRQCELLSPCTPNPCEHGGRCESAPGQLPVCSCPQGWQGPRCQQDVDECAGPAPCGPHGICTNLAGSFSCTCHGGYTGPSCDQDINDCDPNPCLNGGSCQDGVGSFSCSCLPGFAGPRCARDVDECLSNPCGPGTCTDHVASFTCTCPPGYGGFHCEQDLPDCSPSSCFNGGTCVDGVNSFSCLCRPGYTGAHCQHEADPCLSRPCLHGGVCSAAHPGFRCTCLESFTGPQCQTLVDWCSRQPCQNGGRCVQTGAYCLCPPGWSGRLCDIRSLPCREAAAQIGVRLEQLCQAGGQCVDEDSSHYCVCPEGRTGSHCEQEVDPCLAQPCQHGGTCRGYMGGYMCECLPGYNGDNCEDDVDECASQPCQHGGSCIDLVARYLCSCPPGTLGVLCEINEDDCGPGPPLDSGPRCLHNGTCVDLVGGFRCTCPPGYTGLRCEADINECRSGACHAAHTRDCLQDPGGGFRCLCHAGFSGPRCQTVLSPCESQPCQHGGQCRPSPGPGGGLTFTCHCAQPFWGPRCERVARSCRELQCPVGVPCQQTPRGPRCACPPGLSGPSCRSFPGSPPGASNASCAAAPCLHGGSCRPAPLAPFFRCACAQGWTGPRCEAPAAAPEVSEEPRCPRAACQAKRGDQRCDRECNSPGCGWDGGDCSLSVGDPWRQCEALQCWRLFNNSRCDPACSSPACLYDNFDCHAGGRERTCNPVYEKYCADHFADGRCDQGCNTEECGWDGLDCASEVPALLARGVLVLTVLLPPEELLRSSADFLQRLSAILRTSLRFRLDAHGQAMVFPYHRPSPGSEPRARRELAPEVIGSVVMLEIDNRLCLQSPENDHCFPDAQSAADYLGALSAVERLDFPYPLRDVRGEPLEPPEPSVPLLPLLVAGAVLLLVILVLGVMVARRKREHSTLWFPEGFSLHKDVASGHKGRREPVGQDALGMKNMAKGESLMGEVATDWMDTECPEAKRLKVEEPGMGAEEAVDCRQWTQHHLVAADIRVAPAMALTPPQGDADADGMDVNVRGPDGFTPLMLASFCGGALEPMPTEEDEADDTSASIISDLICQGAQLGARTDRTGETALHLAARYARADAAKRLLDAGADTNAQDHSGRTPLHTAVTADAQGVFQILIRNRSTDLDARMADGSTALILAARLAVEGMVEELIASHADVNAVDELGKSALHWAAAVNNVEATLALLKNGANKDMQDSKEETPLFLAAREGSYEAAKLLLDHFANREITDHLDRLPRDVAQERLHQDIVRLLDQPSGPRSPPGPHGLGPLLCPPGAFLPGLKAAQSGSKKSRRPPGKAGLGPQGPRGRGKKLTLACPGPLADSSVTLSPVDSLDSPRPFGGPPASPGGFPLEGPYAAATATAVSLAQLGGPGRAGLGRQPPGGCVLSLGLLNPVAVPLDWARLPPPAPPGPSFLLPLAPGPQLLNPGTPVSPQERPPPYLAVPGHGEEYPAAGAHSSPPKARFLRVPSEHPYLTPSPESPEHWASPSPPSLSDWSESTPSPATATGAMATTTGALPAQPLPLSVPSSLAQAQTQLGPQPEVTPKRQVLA

[10] = small-molecule microarray binders of probe aEGFR, primary screen, biochemical, biotinylated probe, 635/667 nm fluorescence (AID 1097); conditions: higher = more signal;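 note: probe is a biotinylated anti-EGFR antibody binding compounds printed on slides; score combines fluorescence near 667 nm and signal to noise of each spot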
[11] = system: Plasmodium falciparum Sir2 (PF13_0152, Sir2A); test: pfSir2 binders on small-molecule microarrays, primary screen, biochemical, small-molecule microarray, 635 nm fluorescence (AID 1098); conditions: small-molecule microarray binding, fluorescence 635 nm; higher = more signal;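 note: score merges spot fluorescence intensity with its signal-to-noise ratio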
[12] = small-molecule microarray binders of probe aDKK1, primary screen, biochemical, biotinylated probe, 635/667 nm fluorescence (AID 1099); conditions: higher = more signal;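 note: score merges 667nm spot fluorescence with signal to noise across triplicate slides; reference of the scale not given here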
[13] = small-molecule microarray binders of probe aCHRDL2, primary screen, biochemical, biotinylated probe, 635/667 nm fluorescence (AID 1100); conditions: higher = more signal
[14] = splicing luciferase reporter signal modulators, primary screen, spliceosome inhibition project, cell-based, HEK293, splice +/- reporter (AID 1101); conditions: luminescence, 24 h, higher = more signal, called active from +8 up or from −8 down;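 note: HEK293 cells carrying a splicing-competent luciferase reporter gene; test concentration not given here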
[15] = target: Fibroblast growth factor 10 (Homo sapiens) (UniProt O15520); test: FGF10 binders on small-molecule microarrays, primary screen, biochemical, small-molecule microarray, 635 nm fluorescence (AID 1102); conditions: FGF10 binding, fluorescence 635 nm, higher = more signal
Chain of Fibroblast growth factor 10 (Homo sapiens) (O15520 whole entry, looked up): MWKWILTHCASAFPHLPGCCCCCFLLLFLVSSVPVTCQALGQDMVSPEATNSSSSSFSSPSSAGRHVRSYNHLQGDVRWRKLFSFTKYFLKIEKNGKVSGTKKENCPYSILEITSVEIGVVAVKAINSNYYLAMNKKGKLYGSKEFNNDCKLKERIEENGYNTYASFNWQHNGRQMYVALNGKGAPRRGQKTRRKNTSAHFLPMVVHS

[16] = system: glycogen synthase kinase-3 (GSK3A per assay name; protocol says GSK3B); test: GSK3 binders on small-molecule microarrays, primary screen, biochemical, small-molecule microarray, 635 nm fluorescence, GSK3A (AID 1103); conditions: small-molecule microarray binding, fluorescence 635 nm; higher = more signal; note: the record names both GSK3A and GSK3B
[17] = target: Epidermal growth factor receptor (Homo sapiens) (UniProt P00533); test: EGFR binders on small-molecule microarrays, primary screen, biochemical, small-molecule microarray, 635 nm fluorescence (AID 1104); conditions: EGFR binding, higher = more signal;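 note: score merges 667 nm emission intensity with spot signal to noise over triplicate slides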
Chain of Epidermal growth factor receptor (Homo sapiens) (P00533 whole entry, looked up): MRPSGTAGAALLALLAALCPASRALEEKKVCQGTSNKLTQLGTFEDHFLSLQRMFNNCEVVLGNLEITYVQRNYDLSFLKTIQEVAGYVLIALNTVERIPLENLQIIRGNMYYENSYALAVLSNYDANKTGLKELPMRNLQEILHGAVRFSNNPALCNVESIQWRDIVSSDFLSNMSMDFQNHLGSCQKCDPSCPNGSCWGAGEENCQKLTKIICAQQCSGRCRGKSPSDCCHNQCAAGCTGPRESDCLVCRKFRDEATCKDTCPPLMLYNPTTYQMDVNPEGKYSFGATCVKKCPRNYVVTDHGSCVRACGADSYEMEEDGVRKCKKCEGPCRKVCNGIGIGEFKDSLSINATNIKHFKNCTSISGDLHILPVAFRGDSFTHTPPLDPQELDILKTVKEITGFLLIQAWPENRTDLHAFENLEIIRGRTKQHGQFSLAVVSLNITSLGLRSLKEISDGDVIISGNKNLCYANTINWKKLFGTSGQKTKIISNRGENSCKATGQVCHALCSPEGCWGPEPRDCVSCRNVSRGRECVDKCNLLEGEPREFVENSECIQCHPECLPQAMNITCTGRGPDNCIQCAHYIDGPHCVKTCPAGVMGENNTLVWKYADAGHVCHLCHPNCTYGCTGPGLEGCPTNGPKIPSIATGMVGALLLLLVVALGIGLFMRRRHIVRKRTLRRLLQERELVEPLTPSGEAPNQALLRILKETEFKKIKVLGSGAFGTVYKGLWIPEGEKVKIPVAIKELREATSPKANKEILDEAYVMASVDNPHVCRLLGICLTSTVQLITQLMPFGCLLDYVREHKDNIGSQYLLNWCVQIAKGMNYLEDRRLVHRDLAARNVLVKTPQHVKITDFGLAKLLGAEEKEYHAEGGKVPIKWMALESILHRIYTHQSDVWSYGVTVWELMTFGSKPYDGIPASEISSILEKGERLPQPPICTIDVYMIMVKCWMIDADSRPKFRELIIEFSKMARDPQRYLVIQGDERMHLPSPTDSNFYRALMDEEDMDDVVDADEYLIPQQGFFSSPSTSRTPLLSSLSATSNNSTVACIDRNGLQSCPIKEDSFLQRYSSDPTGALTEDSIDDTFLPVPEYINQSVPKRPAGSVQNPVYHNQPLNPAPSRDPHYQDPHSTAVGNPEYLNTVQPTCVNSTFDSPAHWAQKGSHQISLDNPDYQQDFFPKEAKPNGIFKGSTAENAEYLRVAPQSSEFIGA

[18] = target: Follistatin-related protein 3 (Homo sapiens) (UniProt O95633); test: FSTL3 binders on small-molecule microarrays, primary screen, biochemical, small-molecule microarray, 635 nm fluorescence (AID 1105); conditions: FSTL3 binding, higher = more signal;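 note: score merges emission near 667 nm and signal to noise per printed spot across three slides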
Chain of Follistatin-related protein 3 (Homo sapiens) (O95633 whole entry, looked up): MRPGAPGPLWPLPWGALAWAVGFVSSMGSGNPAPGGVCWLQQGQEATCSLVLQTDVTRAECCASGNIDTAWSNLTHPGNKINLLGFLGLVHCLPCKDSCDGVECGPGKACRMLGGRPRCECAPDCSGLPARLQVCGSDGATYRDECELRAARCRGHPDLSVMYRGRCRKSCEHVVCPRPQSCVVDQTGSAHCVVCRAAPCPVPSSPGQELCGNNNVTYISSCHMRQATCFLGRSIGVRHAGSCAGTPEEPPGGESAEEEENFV

[19] = target: Dickkopf-related protein 1 (Homo sapiens) (UniProt O94907); test: DKK1 binders on small-molecule microarrays, primary screen, biochemical, small-molecule microarray, 635 nm fluorescence scan (AID 1106); conditions: DKK1 binding, higher = more signal;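 note: score merges emission near 667 nm with signal to noise over three replicate slides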
Chain of Dickkopf-related protein 1 (Homo sapiens) (O94907 whole entry, looked up): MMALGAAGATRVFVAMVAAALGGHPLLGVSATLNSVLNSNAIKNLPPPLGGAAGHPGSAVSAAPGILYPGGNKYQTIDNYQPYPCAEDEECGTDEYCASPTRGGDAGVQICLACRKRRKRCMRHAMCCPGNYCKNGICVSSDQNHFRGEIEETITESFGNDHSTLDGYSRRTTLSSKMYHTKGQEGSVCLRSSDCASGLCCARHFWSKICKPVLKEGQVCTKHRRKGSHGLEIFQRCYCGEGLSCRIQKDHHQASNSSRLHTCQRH

[20] = system: Inhibin beta A chain (activin A); test: INHBA (activin A) binders on microarrays, primary screen, biochemical, small-molecule microarray, 635 nm fluorescence scan (AID 1107); conditions: small-molecule microarray binding, higher = more signal;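 note: mouse activin A protein probed at 4.33 µg/mL on printed slides; score merges bound-protein fluorescence near 667 nm with spot signal-to-noise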

| Structure (SMILES) | composite z-score [1] | z-score [2] | z-score [3] | z-score [4] | composite z-score [5] | z-score [6] | composite z-score [7] | composite z-score [8] | composite z-score [9] | composite z-score [10] | composite z-score [11] | composite z-score [12] | composite z-score [13] | z-score [14] | composite z-score [15] | composite z-score [16] | composite z-score [17] | composite z-score [18] | composite z-score [19] | composite z-score [20] |
| --- | --- | --- | --- | --- | --- | --- | --- | --- | --- | --- | --- | --- | --- | --- | --- | --- | --- | --- | --- | --- |
| O[C@@H](Cc1ccccc1)[C@@H](/C=C/C1CC1)N(CC#Cc1ccccc1)Cc1ccccc1Br | -0.0917 | 0.298 (inactive) | 0.398 (inactive) | 1.43 (inactive) | 0.461 | 0.247 (inactive) | 0.0166 | -1.33 | -0.817 | -0.339 | -0.0214 | -0.107 | 1.38 | -1.39 (inactive) | -1.36 | -0.689 | -1.29 | -1.62 | -1.88 | 0.171 |
| O=C(C1N=C(c2ccc(OCCCO)cc2)N(c2ccccc2)O1)N1CCCCC1 (stereo not given) | 1.54 | -0.537 (inactive) | -0.734 (inactive) | 0.0484 (inactive) | 2.95 | 0.828 (inactive) | 0.226 | 0.684 | 0.288 | 0.0542 | 0.984 | 0.88 | 0.0556 | -0.577 (inactive) | 0.648 | 1.22 | -0.0036 | 0.181 | 0.291 | 0.088 |
| CN(C)C(=O)[C@@]1(Cc2ccccc2CN=[N+]=[N-])N=C(c2ccc(OCCCO)cc2)O[C@H]1c1ccccc1N=[N+]=[N-] | 1.43 | -0.415 (inactive) | 0.417 (inactive) | 5.36 (inactive) | 3.37 | 0.151 (inactive) | 0.445 | 0.452 | 1.14 | 0.242 | 1.63 | 0.842 | 1 | -0.731 (inactive) | 0.884 | 0.588 | -0.239 | 0.724 | -0.451 | 0.987 |
| CC1=C2[C@@H](CCc3ccccc3)OB(O)C[C@@H]2[C@@H]2C(=O)N(C)C(=O)[C@@H]2C1 | 0.618 | -0.229 (inactive) | -1.2 (inactive) | -1.24 (inactive) | 0.299 | -0.253 (inactive) | -0.197 | 0.446 | 0.279 | -0.0238 | -0.186 | -0.232 | -0.223 | 0.305 (inactive) | 0.985 | 0.443 | 0.135 | 0.451 | 0.521 | 0.273 |
| Cc1cc(C)c(C(O)C2C=CC3C(=O)N(c4ccccc4)C(=O)C3N2Nc2ccccc2F)c(C)c1 (stereo not given) | -0.0446 | 1.37 (inactive) | 1.11 (inactive) | 1.77 (inactive) | 1.89 | -1.31 (inactive) | 0.0216 | -0.73 | -0.0072 | 0.779 | 0.622 | -0.134 | 0.706 | 1.75 (inactive) | 0.119 | -0.574 | -0.396 | -0.191 | -0.26 | 0.72 |
| CO[C@H]1O[C@H](CO)[C@@H](OC(=O)Nc2ccc3c(c2)OCO3)[C@H](OC(=O)Nc2ccc3c(c2)OCO3)[C@@H]1OC(=O)Nc1ccc2c(c1)OCO2 | 1.54 | 1.15 (inactive) | 1.37 (inactive) | 5.69 (inactive) | 3.44 | 0.508 (inactive) | 0.0909 | 0.643 | 1.03 | -0.039 | 1.33 | 0.203 | 0.195 | -0.714 (inactive) | 1.39 | 1.23 | 0.273 | 1.41 | 0.378 | 0.762 |
| CCOC(=O)C[C@H]1[C@H](OC(=O)Cc2ccc3c(c2)OCO3)[C@@H](NC(=O)c2ccc3ccccc3n2)c2cc(OCCCO)ccc2N1C(=O)c1ccc2ccccc2n1 | 0.755 | -2.47 (inactive) | -1.99 (inactive) | -0.727 (inactive) | 1.03 | 2.22 (inactive) | -0.0708 | 0.719 | 0.497 | -0.124 | 0.138 | 0.0134 | -0.0731 | -1.63 (inactive) | 0.813 | 0.495 | 0.267 | 0.492 | 0.483 | 0.265 |
| CC1CC/C=C\[C@H]2OC34C=CCN(Cc5ccccc5)C(=O)[C@H]3N(C(CO)C(C)C)C(=O)[C@@H]4C2C(=O)O1 (stereo not given in full) | -0.856 | 0.0869 (inactive) | -0.978 (inactive) | 0.101 (inactive) | 0.251 | 0.154 (inactive) | -0.0042 | -0.964 | -1.1 | 0.244 | 0.659 | -0.239 | 0.146 | -0.124 (inactive) | -0.871 | -0.484 | -0.471 | -0.902 | -0.415 | 1.09 |
| CC[C@@H]1C=C(C(=O)O)[C@H](c2ccc(C#N)cc2)N1S(=O)(=O)c1ccc(C)cc1 | 0.799 | -0.407 (inactive) | -0.185 (inactive) | -0.104 (inactive) | 3.47 | 0.405 (inactive) | 0.283 | -0.911 | 0.314 | 0.122 | 1.1 | 0.313 | 0.863 | 0.552 (inactive) | 0.396 | 0.39 | -0.967 | -0.406 | -1.22 | 0.264 |
| COCCCNC(=O)[C@@H]1c2ccccc2C(=O)N(C(C)C)[C@H]1c1ccc(CO)cc1 | -0.325 | 0.602 (inactive) | 0.439 (inactive) | 0.395 (inactive) | -0.719 | -0.214 (inactive) | 0.0321 | 0.523 | -0.406 | -0.02 | 0.634 | -0.0293 | 0.39 | 0.555 (inactive) | -0.346 | -0.291 | -0.104 | 0.115 | 0.0487 | 0.761 |
| CN(C)CCCCCCNC(=O)[C@@H]1C[C@@H]2C(=O)N3CCC[C@H]3C(=O)N2[C@@H]1c1cccc(OCCO)c1 | 1.54 | 0.108 (inactive) | -0.177 (inactive) | 1.04 (inactive) | 1.66 | -0.395 (inactive) | -0.0664 | 1.54 | 1.06 | 0.193 | 1.35 | -0.0718 | 0.481 | 0.134 (inactive) | 0.92 | 1.33 | 1.11 | 1.49 | 1.81 | 0.749 |
| Cc1ccc(S[C@]2(C(=O)NCCN3CCOCC3)CC(=O)N(Cc3ccccc3Cl)[C@@H]2c2ccc(CO)cc2I)cc1 | 0.443 | -0.841 (inactive) | -3.57 (inactive) | 0.665 (inactive) | 2.77 | -0.373 (inactive) | 0.508 | -0.064 | -0.364 | -0.455 | 1.65 | -0.831 | -0.0429 | -0.849 (inactive) | 0.133 | -0.207 | -1.29 | -0.355 | -1.82 | 1.07 |
